Experimental data as given in PubChem BioAssay.
Some of the results follow. The source made the active and inactive calls. Unless noted, no rule for the calls is given here.

How the values were obtained:
[1] = molecular target: Regulator of G-protein signaling 16 (Homo sapiens) (UniProt O15492); experiment: modulators of RGS–Galpha-o binding, primary screen, biochemical, multiplexed beads, flow cytometry, RGS4/7/8/16/19 (AID 1504); settings: multiplexed bead flow cytometry, measured here: RGS16 interaction, at 10 µM;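 also: fluorescently labeled Galpha-o bound to GDP with aluminium fluoride binding biotinylated RGS beads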
[2] = molecular target: Regulator of G-protein signaling 19 (Homo sapiens) (UniProt P49795); experiment: as above; settings: multiplexed bead flow cytometry, measured here: RGS19 interaction, at 10 µM
[3] = molecular target: Regulator of G-protein signaling 4 (Homo sapiens) + Guanine nucleotide-binding protein G(o) subunit alpha (Homo sapiens) (UniProt P49798+P09471); experiment: as above; settings: multiplexed bead flow cytometry, at 10 µM
Chain of Regulator of G-protein signaling 4 (Homo sapiens) + Guanine nucleotide-binding protein G(o) subunit alpha (Homo sapiens) (P09471 whole entry, looked up): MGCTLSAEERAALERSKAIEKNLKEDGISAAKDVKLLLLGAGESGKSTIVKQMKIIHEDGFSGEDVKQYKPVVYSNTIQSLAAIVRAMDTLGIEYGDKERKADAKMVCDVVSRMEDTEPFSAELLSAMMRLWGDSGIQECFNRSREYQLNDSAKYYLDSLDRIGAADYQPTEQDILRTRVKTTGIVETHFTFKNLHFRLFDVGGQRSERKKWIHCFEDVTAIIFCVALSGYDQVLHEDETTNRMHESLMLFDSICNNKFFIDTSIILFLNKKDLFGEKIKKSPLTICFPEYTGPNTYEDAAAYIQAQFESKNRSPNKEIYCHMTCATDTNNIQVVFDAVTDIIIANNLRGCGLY
Chain of Regulator of G-protein signaling 4 (Homo sapiens) + Guanine nucleotide-binding protein G(o) subunit alpha (Homo sapiens) (P49798 whole entry, looked up): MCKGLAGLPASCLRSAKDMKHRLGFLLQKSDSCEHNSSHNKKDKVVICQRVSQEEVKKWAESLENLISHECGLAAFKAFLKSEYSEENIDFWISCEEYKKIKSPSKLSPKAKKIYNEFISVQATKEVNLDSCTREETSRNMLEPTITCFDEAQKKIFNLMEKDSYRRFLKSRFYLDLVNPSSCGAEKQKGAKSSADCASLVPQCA

[4] = molecular target: Regulator of G-protein signaling 7 (Homo sapiens) (UniProt P49802); experiment: as above; settings: multiplexed bead flow cytometry, measured here: RGS7 interaction, at 10 µM
[5] = molecular target: Regulator of G-protein signaling 8 (Homo sapiens) (UniProt P57771); experiment: as above; settings: multiplexed bead flow cytometry, measured here: RGS8 interaction, at 10 µM
[6] = disruption of biotin probe capture by avidin, counter-screen for RGS protein interaction modulators, biochemical, flow cytometry, bead-based (AID 1783;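 active = inhibition above 50%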;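 also: median green fluorescence of gated singlet beads compared with DMSO control wells; 0% = DMSO wells and 100% = complete loss of bead fluorescence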); settings: streptavidin beads, fluorescein-biotin binding; at 10 µM, stronger effect = higher value
[7] = molecular target: Guanine nucleotide-binding protein G(o) subunit alpha (Homo sapiens) (UniProt P09471); experiment: RGS8-Galphao binding modulators, confirmation, biochemical, multiplexed bead flow cytometry, single concentration (AID 1836; in the data active = binding response below about 72% or above about 130%; inactive = in between;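 also: Galphao activated as GDP AlF4 complex before binding bead RGS8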); settings: bead-based flow cytometry RGS8-Galphao binding, fluorescence; at 10 µM; actives lie on both sides
Chain of Guanine nucleotide-binding protein G(o) subunit alpha (Homo sapiens) (P09471 whole entry, looked up): as the sequence (P09471 whole entry, looked up) above

[8] = molecular target: Guanine nucleotide-binding protein G(o) subunit alpha (Homo sapiens) (UniProt P09471); experiment: RGS7-Galphao binding modulators, confirmation, biochemical, multiplexed bead flow cytometry, single concentration (AID 1837; in the data active = response below about 75% or above about 130%; inactive = in between;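 also: fluorescent Galphao activated with GDP and aluminum fluoride binding bead-coupled RGS7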); settings: bead-based flow cytometry RGS7-Galphao binding; at 10 µM; actives lie on both sides
[9] = molecular target: Regulator of G-protein signaling 16 (Homo sapiens) + Guanine nucleotide-binding protein G(o) subunit alpha (Homo sapiens) (UniProt O15492+P09471); experiment: modulators of RGS16-Galphao protein binding, confirmation, biochemical, single concentration, multiplexed bead flow cytometry (AID 1838; in the data active = response below about 74% or above about 130%; inactive = in between;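 also: Galphao activated as the GDP aluminium fluoride complex binding bead-coupled RGS16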); settings: bead-based flow cytometry, at 10 µM, actives lie on both sides
Chain of Regulator of G-protein signaling 16 (Homo sapiens) + Guanine nucleotide-binding protein G(o) subunit alpha (Homo sapiens) (O15492 whole entry, looked up): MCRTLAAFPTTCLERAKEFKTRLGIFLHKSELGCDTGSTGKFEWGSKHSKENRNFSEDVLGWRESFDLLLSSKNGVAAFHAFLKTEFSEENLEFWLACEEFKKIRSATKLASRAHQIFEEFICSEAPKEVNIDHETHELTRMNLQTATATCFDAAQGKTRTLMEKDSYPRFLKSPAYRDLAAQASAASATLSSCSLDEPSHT
Chain of Regulator of G-protein signaling 16 (Homo sapiens) + Guanine nucleotide-binding protein G(o) subunit alpha (Homo sapiens) (P09471 whole entry, looked up): as the sequence (P09471 whole entry, looked up) above

[10] = molecular target: Guanine nucleotide-binding protein G(o) subunit alpha (Homo sapiens) (UniProt P09471); experiment: modulators of RGS4-Galphao protein binding, confirmation, biochemical, single concentration, multiplexed bead flow cytometry (AID 1840; in the data active = binding response below about 74% or above about 130%; inactive = in between); settings: at 10 µM, actives lie on both sides
[11] = molecular target: Guanine nucleotide-binding protein G(o) subunit alpha (Homo sapiens) + Regulator of G-protein signaling 19 (Homo sapiens) (UniProt P09471+P49795); experiment: regulators of RGS19-Galphao binding, confirmation, biochemical, single point, multiplexed bead flow cytometry (AID 1841; in the data active = response below about 50% or above about 160%; inactive = in between;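 also: 100% = no compound control and 0% = blank background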); settings: bead-based flow cytometry RGS19-Galphao binding; at 10 µM; actives lie on both sides
Chain of Guanine nucleotide-binding protein G(o) subunit alpha (Homo sapiens) + Regulator of G-protein signaling 19 (Homo sapiens) (P09471 whole entry, looked up): as above
Chain of Guanine nucleotide-binding protein G(o) subunit alpha (Homo sapiens) + Regulator of G-protein signaling 19 (Homo sapiens) (P49795 whole entry, looked up): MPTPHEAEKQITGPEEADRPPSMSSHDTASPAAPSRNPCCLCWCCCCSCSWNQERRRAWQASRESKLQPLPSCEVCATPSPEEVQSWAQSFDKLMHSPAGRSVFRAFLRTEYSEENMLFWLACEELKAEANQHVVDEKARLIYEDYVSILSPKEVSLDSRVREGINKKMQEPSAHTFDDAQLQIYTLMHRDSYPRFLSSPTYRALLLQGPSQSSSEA

| Compound | RGS16–Galpha-o binding response [1] | RGS19–Galpha-o binding response [2] | RGS4–Galpha-o binding response [3] | RGS7–Galpha-o binding response [4] | RGS8–Galpha-o binding response [5] | inhibition [6] | binding response (% of control) [7] | response (percent of control binding) [8] | response (% of control binding) [9] | binding response (% of control) [10] | response (percent of control binding) [11] |
| --- | --- | --- | --- | --- | --- | --- | --- | --- | --- | --- | --- |
| CCOC(=O)c1oc2c(CN3CCN(C)CC3)c(O)ccc2c(=O)c1-c1ccc(Br)cc1 | 142% | 79.7% | 132% (active) | 318% | 107% | -0.6% (inactive) | 97.5% (inactive) | 95.5% (inactive) | 98.4% (inactive) | 96.9% (inactive) | 92.8% (inactive) |
| CC(=O)c1ccc(NC(=S)NC(=O)CC(C)C)cc1 | 21.8% | 162% | 91.6% (active) | 91.6% | 81.4% | 3.2% (inactive) | 99.1% (inactive) | 86.2% (inactive) | 93.9% (inactive) | 93.6% (inactive) | 87.5% (inactive) |
| CCOc1ccc(NC(=O)CSc2nc3ccccc3c(=O)n2Cc2cccs2)cc1 | -1.24% | 116% | 84.3% (active) | 81.9% | 75.5% | 1.1% (inactive) | 101% (inactive) | 104% (inactive) | 104% (inactive) | 102% (inactive) | 102% (inactive) |
| Cc1ccccc1CS(=O)(=O)CC1(O)CCN(C(=O)c2cccc(C(F)(F)F)c2)CC1 | 106% | 115% | 110% (active) | 157% | 100% | 2.5% (inactive) | 104% (inactive) | 105% (inactive) | 102% (inactive) | 105% (inactive) | 78.9% (inactive) |
| CC1(C)C=C2[C@H]3CC[C@@H]4[C@@]5(C)CCC(=O)C(C)(C)[C@@H]5CC[C@@]4(C)[C@]3(C)CC[C@@]2(C(=O)O)CC1 | 267% | -110% | 119% (active) | 114% | 134% | 0.1% (inactive) | 107% (inactive) | 81.6% (inactive) | 107% (inactive) | 94.2% (inactive) | 68.7% (inactive) |
| COc1ccc(-n2c(SCC(=O)OC(C)C)nnc2-c2ccccn2)cc1 | 242% | 103% | 106% (active) | 101% | 134% | -1.2% (inactive) | 99.1% (inactive) | 96.9% (inactive) | 93.3% (inactive) | 97.2% (inactive) | 60.1% (inactive) |
| CSc1ccc(CN2C(=O)NC3(CCCCCC3)C2=O)cc1 | 99.1% | 1890% | 106% (active) | 219% | 97.9% | -1.7% (inactive) | 96.3% (inactive) | 94.7% (inactive) | 96.5% (inactive) | 97.1% (inactive) | 108% (inactive) |
| CCOc1cc(C(=O)N2CCc3cc(OC)c(OC)cc3C2)ccc1OC(F)F | 124% | -289% | 128% (active) | 159% | 105% |  |  |  |  |  |  |
| CCOC(=O)CSc1nc2c(c(=O)n(Cc3ccccc3Cl)c(=O)n2C)n1C | -55.5% | 98.5% | 74.3% (active) | 88.1% | 78.5% | 0.8% (inactive) | 95.8% (inactive) | 99.8% (inactive) | 99.1% (inactive) | 94.7% (inactive) | 87.7% (inactive) |
| CCC(=O)Nc1c(S(=O)(=O)c2ccccc2)c2nc3ccccc3nc2n1Cc1ccccc1 | 13.9% | 285% | 89.8% (active) | 87.2% | 70.1% | -0.3% (inactive) | 103% (inactive) | 99.2% (inactive) | 104% (inactive) | 103% (inactive) | 101% (inactive) |
| C/C(=N\NS(=O)(=O)c1ccc(Br)cc1)c1cccs1 | -881% | 99.9% | 120% (active) | 106% | 95.4% | 1.5% (inactive) | 102% (inactive) | 103% (inactive) | 103% (inactive) | 104% (inactive) | 99.1% (inactive) |
| CCCn1c(C)cc(C(=O)COC(=O)c2c(C)nn(-c3ccccc3)c2C)c1C | -33.9% | 99.6% | 76.2% (active) | 81.9% | 83.8% | 1.1% (inactive) | 105% (inactive) | 104% (inactive) | 103% (inactive) | 104% (inactive) | 110% (inactive) |
